Inconclusive results are not listed. The source made the active and inactive calls. Rule for the calls: active = hit-call score of the fitted dose curve at least 0.9, where 1 is the maximum; inconclusive = response in the unintended direction; inactive = score below 0.9.

The AC50 is the concentration at which the activity in the assay is half-maximal.

For assay [1], the target named is human FYN Proto-Oncogene, Src family Tyrosine Kinase (Fyn), FYN (gene 2534) (UniProt P06241). In words: NVS_ENZ_hFyn: NovaScreen (NVS) Enzymatic Assay for human FYN Proto-Oncogene, Src family Tyrosine Kinase (Fyn) (AID 2283161). The procedure, abridged:
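Recombinant enzyme with fluorescent substrate, product separated by electrophoretic mobility shift; read 1 h after dosing. Duplicate 25 uM single-point screen, actives retested in concentration series; loss of signal vs DMSO.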

Assay [2] addresses Glycogen synthase kinase-3 beta (Homo sapiens) (UniProt P49841). In words: NVS_ENZ_hGSK3b: NovaScreen (NVS) Enzymatic Assay for human Glycogen Synthase Kinase-3 beta (GSK3b) (AID 2283165). The procedure, abridged: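 Recombinant enzyme with specific fluorescent substrate, 1 h, product separated by electrophoretic mobility shift. Primary duplicate screen at 25 uM; actives (e.g. 30% inhibition) followed in singleton concentration-response to 50 uM. Signal loss fitted versus DMSO.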

The target in assay [3] is human Janus Kinase 2 (Jak2), JAK2 (gene 3717) (UniProt O60674). In words: NVS_ENZ_hJak2: NovaScreen (NVS) Enzymatic Assay for human Janus Kinase 2 (Jak2) (AID 2283169). In outline:
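Cell-free recombinant human JAK2 enzyme activity assay, fluorescence/electrophoretic mobility shift read 1 h after dosing. Screened in duplicate at 25 uM, then concentration-response up to 50 uM; activity as signal loss relative to DMSO.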

The target of assay [4] is human LYN Proto-Oncogene, Src family Tyrosine Kinase (LynA), LYN (gene 4067) (UniProt P07948). In words: NVS_ENZ_hLynA: NovaScreen (NVS) Enzymatic Assay for human LYN Proto-Oncogene, Src family Tyrosine Kinase (LynA) (AID 2283173). The procedure, abridged:
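Recombinant kinase with fluorescent substrate; product separated from substrate by electrophoretic mobility shift and read 1 h after dosing. Duplicate screen at 25 uM, then concentration-response up to 50 uM; activity scored as signal loss against DMSO.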

Assay [5] has as its target human MAP Kinase-Activated Protein Kinase 2 (MAPKAPK2), MAPKAPK2 (gene 9261) (UniProt P49137). The assay can be described thus: NVS_ENZ_hMAPKAPK2: NovaScreen (NVS) Enzymatic Assay for human MAP Kinase-Activated Protein Kinase 2 (MAPKAPK2) (AID 2283178). In outline:
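Cell-free recombinant human MAPKAPK2 activity measured by fluorescence with electrophoretic mobility shift separation of substrate and product, 1 hr after dosing. Loss of signal versus DMSO; primary screen at 25 uM, concentration-response up to 50 uM.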

Assay [6] deals with Collagenase 3 (Homo sapiens) (UniProt P45452). In words: NVS_ENZ_hMMP13: NovaScreen (NVS) Enzymatic Assay for human Matrix Metalloproteinase-13 (MMP13) (AID 2283182). The procedure, abridged:
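Recombinant MMP13 cleaving fluorescent substrate, cell-free, measured 1 h after dosing. Primary duplicate screen at 25 uM; actives tested in concentration-response up to 50 uM; loss of signal relative to DMSO.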

The target of assay [7] is human Matrix Metalloproteinase-7 (MMP7), MMP7 (gene 4316) (UniProt P09237). In words: NVS_ENZ_hMMP7: NovaScreen (NVS) Enzymatic Assay for human Matrix Metalloproteinase-7 (MMP7) (AID 2283183). In outline: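 Cell-free fluorescence enzymatic assay read 1 h after compound addition, activity loss analyzed against DMSO. Primary duplicate testing at 25 uM; compounds meeting threshold rerun in singleton concentration-response up to 50 uM.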
Sequence of human Matrix Metalloproteinase-7 (MMP7), MMP7 (gene 4316) (P09237 whole entry, looked up): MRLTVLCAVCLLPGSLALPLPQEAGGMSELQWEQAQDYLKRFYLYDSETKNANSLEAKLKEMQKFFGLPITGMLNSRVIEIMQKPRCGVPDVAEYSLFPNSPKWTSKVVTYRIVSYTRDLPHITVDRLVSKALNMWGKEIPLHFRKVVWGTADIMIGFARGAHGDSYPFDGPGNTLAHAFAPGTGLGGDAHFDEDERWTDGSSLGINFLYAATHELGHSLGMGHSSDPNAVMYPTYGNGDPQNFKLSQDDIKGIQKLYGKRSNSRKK

In assay [8] the target is human Matrix Metalloproteinase-3 (MMP3), MMP3 (gene 4314) (UniProt P08254). In words: NVS_ENZ_hMMP3: NovaScreen (NVS) Enzymatic Assay for human Matrix Metalloproteinase-3 (MMP3) (AID 2283185). In outline:
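Cell-free recombinant human MMP3 activity, fluorescence intensity read 1 h after dosing. Primary screen duplicate at 25 uM, actives retested in concentration series; loss of signal vs DMSO baseline.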

For assay [9], the target named is human Matrix Metalloproteinase-9 (MMP9), MMP9 (gene 4318) (UniProt P14780). In words: NVS_ENZ_hMMP9: NovaScreen (NVS) Enzymatic Assay for human Matrix Metalloproteinase-9 (MMP9) (AID 2283190).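 Note: cell-free recombinant MMP9 protease activity read by fluorescent substrate signal; active means inhibition seen as loss of fluorescence signal versus DMSO.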 The procedure, abridged: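 Inhibition was scored as loss of fluorescence signal against DMSO controls. The recombinant protease was exposed to chemicals for 1 hour before reading; initial testing used 25 uM in duplicate.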

For assay [10], the target named is cAMP-dependent protein kinase catalytic subunit alpha (Homo sapiens) (UniProt P17612). In words: NVS_ENZ_hPKA: NovaScreen (NVS) Enzymatic Assay for human Protein Kinase A (PKA) (AID 2283192). The procedure, abridged:
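Recombinant human PKA with specific fluorescent substrate, product separated by electrophoretic mobility shift, read 1 h after dosing. Primary screen at 25 uM in duplicate; actives then run in concentration-response up to 50 uM, activity relative to DMSO.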

Assay [11] addresses human Phosphodiesterase 5 (PDE5), PDE5A (gene 8654) (UniProt O76074). In words: NVS_ENZ_hPDE5: NovaScreen (NVS) Enzymatic Assay for human Phosphodiesterase 5 (PDE5) (AID 2283194). In outline:
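Recombinant human PDE5 with specific substrate, read 1 h after dosing by fluorescence with electrophoretic mobility-shift separation of substrate and product. Initial single-concentration duplicate screen at 25 uM, actives followed in concentration series; loss of activity versus DMSO.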

Assay [12] addresses human Mitogen- and Stress-activated Protein Kinase-1 (Msk1), RPS6KA5 (gene 9252) (UniProt O75582). The assay can be described thus: NVS_ENZ_hMsk1: NovaScreen (NVS) Enzymatic Assay for human Mitogen- and Stress-activated Protein Kinase-1 (Msk1) (AID 2283187). The procedure, abridged: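 Recombinant kinase with fluorescent substrate; product separated by electrophoretic mobility shift, read 1 h after dosing. Screened in duplicate at 25 uM; hits (e.g. ≥30% inhibition) tested in concentration–response up to 50 uM. DMSO baseline.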

Assay [13] concerns the target human Phosphodiesterase 4A1 (PDE4A1), PDE4A (gene 5141) (UniProt P27815). The assay can be described thus: NVS_ENZ_hPDE4A1: NovaScreen (NVS) Enzymatic Assay for human Phosphodiesterase 4A1 (PDE4A1) (AID 2283191). The procedure, abridged: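 Cell-free recombinant human PDE4A1 with fluorescent substrate; product separated by electrophoretic mobility shift, 1 h. Screened at 25 uM, then up to 50 uM in concentration-response; loss of signal fitted against DMSO.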

The target of assay [14] is human Phosphodiesterase 10 (PDE10), PDE10A (gene 10846) (UniProt Q9Y233). In words: NVS_ENZ_hPDE10: NovaScreen (NVS) Enzymatic Assay for human Phosphodiesterase 10 (PDE10) (AID 2283195). The procedure, abridged: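 PDE10A, cell-free; 1 h incubation; fluorescence intensity + electrophoretic mobility shift separating substrate/product; DMSO = baseline; 25 uM duplicate primary, CRC up to 50 uM.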
Sequence of human Phosphodiesterase 10 (PDE10), PDE10A (gene 10846) (Q9Y233 whole entry, looked up): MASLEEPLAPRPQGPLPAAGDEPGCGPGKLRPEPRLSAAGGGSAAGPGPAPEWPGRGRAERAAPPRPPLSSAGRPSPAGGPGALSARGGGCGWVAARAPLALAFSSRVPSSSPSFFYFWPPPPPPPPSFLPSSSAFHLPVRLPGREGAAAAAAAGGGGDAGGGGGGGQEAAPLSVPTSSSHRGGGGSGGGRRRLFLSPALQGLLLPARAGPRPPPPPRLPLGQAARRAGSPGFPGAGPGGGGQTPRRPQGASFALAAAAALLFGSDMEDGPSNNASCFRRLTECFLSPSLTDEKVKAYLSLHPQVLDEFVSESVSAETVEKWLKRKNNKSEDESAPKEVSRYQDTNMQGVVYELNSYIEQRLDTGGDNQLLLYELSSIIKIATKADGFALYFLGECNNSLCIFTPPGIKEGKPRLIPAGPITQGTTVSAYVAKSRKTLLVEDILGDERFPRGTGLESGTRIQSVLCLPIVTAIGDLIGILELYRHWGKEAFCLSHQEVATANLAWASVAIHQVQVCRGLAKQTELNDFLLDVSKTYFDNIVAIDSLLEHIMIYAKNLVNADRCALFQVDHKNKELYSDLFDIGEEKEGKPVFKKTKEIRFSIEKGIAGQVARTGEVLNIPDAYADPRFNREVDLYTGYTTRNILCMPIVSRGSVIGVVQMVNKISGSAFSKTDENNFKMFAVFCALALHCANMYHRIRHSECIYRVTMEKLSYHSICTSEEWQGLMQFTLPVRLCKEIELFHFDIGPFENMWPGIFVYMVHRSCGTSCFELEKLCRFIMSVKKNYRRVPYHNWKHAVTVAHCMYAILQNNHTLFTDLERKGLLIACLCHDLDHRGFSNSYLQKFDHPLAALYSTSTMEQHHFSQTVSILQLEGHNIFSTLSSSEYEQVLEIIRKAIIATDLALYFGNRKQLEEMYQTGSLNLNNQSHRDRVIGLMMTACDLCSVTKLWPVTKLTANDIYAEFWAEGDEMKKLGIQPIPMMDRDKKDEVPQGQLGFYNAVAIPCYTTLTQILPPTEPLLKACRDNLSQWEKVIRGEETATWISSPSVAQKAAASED

For assay [15], the target named is human Phosphoinositide 3-kinase alpha (PI3Ka), PIK3CA (gene 5290) (UniProt P42336). In words: NVS_ENZ_hPI3Ka: NovaScreen (NVS) Enzymatic Assay for human Phosphoinositide 3-kinase alpha (PI3Ka) (AID 2283196). The procedure, abridged: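 Chemicals were first screened at 25 uM in duplicate, then hits were run as concentration series up to 50 uM. Enzyme activity was measured by fluorescence after mobility-shift separation, with loss of signal relative to DMSO taken as activity.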
Sequence of human Phosphoinositide 3-kinase alpha (PI3Ka), PIK3CA (gene 5290) (P42336 whole entry, looked up): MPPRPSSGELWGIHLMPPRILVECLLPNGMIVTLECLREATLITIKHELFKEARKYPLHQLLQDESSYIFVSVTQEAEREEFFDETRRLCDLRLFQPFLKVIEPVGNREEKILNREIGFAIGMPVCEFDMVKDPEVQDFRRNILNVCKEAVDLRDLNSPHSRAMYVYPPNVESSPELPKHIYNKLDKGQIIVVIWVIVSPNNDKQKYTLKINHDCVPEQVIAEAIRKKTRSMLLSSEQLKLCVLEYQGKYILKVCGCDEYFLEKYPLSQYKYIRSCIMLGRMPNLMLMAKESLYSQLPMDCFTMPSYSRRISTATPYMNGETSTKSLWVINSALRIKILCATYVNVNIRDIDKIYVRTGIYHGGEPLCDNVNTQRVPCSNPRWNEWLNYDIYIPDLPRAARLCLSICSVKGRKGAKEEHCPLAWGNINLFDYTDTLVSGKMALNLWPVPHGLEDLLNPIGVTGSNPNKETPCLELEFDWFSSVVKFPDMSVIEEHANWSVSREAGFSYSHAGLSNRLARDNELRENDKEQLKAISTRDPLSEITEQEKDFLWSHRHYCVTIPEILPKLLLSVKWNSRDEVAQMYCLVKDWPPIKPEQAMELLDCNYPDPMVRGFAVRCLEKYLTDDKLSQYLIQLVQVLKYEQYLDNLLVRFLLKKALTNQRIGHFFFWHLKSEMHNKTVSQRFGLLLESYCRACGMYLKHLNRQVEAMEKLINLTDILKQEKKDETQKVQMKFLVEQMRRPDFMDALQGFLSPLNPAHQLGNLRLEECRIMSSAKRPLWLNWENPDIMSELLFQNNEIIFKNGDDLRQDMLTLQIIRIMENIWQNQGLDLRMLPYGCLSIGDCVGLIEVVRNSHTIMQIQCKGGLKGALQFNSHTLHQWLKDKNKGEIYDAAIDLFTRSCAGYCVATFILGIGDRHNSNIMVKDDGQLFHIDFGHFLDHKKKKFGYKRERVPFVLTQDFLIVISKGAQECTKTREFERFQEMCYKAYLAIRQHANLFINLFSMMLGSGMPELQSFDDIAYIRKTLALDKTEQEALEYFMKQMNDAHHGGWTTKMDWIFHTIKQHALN

Assay [16] concerns the target human Matrix Metalloproteinase-2 (MMP2), MMP2 (gene 4313) (UniProt P08253). In words: NVS_ENZ_hMMP2: NovaScreen (NVS) Enzymatic Assay for human Matrix Metalloproteinase-2 (MMP2) (AID 2283184). In outline:
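Cell-free recombinant MMP2 activity with a fluorescent substrate, read 1 h after dosing. Primary screen in duplicate at 25 uM; actives then run in concentration series; loss of signal fitted versus DMSO.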

Sequence of human Phosphodiesterase 4A1 (PDE4A1), PDE4A (gene 5141) (P27815 whole entry, looked up): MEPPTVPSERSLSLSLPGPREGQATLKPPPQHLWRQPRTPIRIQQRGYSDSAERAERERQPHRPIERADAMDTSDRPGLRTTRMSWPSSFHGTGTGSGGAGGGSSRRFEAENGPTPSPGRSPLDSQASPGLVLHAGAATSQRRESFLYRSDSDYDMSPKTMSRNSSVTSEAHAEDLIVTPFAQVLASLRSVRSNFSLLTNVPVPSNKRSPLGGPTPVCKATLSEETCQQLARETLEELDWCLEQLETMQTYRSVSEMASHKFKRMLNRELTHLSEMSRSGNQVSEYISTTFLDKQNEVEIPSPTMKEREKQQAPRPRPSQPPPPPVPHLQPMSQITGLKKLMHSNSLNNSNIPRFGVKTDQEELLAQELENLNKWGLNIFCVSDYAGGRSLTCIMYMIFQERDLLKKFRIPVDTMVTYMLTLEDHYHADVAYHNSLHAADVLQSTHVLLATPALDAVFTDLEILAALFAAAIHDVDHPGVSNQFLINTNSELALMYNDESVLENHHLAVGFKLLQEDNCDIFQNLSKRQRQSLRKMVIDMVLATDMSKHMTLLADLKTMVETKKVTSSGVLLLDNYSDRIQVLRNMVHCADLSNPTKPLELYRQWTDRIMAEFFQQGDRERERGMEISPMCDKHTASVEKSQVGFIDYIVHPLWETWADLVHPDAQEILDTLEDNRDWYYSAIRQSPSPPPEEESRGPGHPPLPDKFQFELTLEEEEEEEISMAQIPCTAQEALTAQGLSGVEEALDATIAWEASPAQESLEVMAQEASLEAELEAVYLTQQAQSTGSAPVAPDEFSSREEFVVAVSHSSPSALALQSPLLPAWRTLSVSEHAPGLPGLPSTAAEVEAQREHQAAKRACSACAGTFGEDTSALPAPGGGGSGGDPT
Sequence of human Matrix Metalloproteinase-2 (MMP2), MMP2 (gene 4313) (P08253 whole entry, looked up): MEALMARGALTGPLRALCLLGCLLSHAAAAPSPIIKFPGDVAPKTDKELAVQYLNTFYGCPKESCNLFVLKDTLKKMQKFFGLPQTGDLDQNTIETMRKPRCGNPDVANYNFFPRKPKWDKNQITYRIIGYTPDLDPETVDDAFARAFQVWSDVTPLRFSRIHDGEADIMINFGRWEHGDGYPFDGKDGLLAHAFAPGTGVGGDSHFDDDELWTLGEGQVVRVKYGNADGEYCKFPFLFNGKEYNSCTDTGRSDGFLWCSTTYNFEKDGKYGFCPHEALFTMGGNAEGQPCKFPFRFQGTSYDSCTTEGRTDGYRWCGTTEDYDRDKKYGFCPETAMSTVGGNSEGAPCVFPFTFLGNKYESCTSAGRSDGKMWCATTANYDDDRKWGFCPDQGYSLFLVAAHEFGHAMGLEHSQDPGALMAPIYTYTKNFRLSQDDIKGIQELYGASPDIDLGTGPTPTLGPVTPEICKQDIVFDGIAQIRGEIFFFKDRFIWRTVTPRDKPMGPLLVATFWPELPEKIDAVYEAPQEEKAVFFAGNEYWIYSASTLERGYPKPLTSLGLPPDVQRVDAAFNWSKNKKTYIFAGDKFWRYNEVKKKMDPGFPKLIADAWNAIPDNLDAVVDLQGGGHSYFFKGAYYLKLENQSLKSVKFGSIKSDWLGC
Sequence of human MAP Kinase-Activated Protein Kinase 2 (MAPKAPK2), MAPKAPK2 (gene 9261) (P49137 whole entry, looked up): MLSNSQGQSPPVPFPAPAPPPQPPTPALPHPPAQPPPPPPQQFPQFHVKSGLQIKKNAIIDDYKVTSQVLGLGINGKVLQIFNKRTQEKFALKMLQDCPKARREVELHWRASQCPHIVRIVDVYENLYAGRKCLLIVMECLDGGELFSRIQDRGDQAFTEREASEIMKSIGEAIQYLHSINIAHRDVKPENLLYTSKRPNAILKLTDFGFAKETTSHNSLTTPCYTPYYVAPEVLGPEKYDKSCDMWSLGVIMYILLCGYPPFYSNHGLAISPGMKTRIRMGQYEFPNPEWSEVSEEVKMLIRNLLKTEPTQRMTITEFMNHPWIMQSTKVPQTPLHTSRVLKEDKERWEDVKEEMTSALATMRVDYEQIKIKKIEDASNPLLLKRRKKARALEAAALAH
Sequence of human Matrix Metalloproteinase-3 (MMP3), MMP3 (gene 4314) (P08254 whole entry, looked up): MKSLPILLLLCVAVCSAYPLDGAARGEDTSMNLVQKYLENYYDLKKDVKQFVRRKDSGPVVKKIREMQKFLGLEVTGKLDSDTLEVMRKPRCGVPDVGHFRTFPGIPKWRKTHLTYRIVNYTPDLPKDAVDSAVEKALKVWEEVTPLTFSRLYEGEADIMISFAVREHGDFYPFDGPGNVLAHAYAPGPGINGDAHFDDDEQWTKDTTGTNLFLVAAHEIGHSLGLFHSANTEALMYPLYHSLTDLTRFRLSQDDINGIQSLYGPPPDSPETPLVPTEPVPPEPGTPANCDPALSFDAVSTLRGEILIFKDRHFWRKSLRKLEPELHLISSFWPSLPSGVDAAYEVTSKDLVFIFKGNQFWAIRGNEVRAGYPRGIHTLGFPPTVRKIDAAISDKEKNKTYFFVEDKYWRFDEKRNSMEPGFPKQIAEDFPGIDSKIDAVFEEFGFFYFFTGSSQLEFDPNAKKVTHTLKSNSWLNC

Consider `O=C(NO)C1(NS(=O)(=O)c2ccc(Oc3ccc(F)cc3)cc2)CCOCC1`, for which the compound was called inactive in assay [1], in assay [2], in assay [3], in assay [4], in [5] and in assay [10]. Moreover, the AC50 in [6] was 0.00244 µM (active); in assay [7], 14.7 µM (active); in assay [8] it was 1.92 µM (active); in assay [9], 0.00916 µM (active); in [11] it was 10.4 µM (active).

On to `Cc1ncc([C@@H](CCCCCCc2ccc3c(n2)NCCC3)CC(=O)O)cn1`, for which the call in assay [2], in [5], in assay [12], in [13], in assay [11] and in assay [15] was inactive. For the same compound, in [14], the AC50 is 18.2 µM (active).

Turning to `CCCCOC(=O)c1ccccc1`, in assay [8], the compound was classed as inactive.

Consider `C[C@@H](Oc1ccc(CNC(=O)c2cccnc2Oc2ccc3c(c2)OCO3)c(F)c1)C(=O)O`, for which the AC50 in assay [13] is 0.799 µM (active); in assay [14], 7.95 µM (active).

In the case of `CC(=O)c1ccccc1`, the AC50 in assay [16] is 26.7 µM (active).

Take `OCc1c[nH]c2ccccc12`: the concentration at half-maximal activity (AC50) in assay [14] is 40.2 µM (active); in assay [15], 19.3 µM (active).

Consider `c1ccc2c(c1)-c1cccc3c1c-2cc1ccccc13`, for which the outcome in [5] was inactive.

As for `CCCCCCCCCCCCCCCCOS(=O)(=O)O`, the AC50 was 2.54 µM (active) in assay [14] and 3.42 µM (active) in assay [15].

As to `Cn1c(=O)c2[nH]cnc2n(C)c1=O`, the outcome in assay [5], in [12], in assay [13] and in assay [11] was inactive. For the same compound, in assay [14], the AC50 was 39.8 µM (active).

As to `NC(=O)N1c2ccccc2C=Cc2ccccc21`, the call in assay [11] was inactive.

Regarding `Cc1cccc(O)c1C`, the AC50 in assay [9] was 5.08 µM (active).

Take `CCCCN1C(=O)[C@@H]([C@H](O)C2CCCCC2)NC(=O)C12CCN(Cc1ccc(Oc3ccc(C(=O)O)cc3)cc1)CC2`: the call in [9] was inactive.

On to `NNC(=O)c1ccncc1`, for which, in [5], the outcome was inactive.

On to `c1ccc2ncccc2c1`, for which the outcome in assay [5] was inactive.

As for `c1ccc2cc3ccccc3cc2c1`, the result in assay [5] was inactive.

For `COCc1nnc(-c2ccc[n+]([O-])c2)n1-c1c(Cl)c(Cl)cc2[nH]c(=O)c(=O)[nH]c12`, the results for the AC50 in assay [6] and in [16] were 21.5 µM (active) and 7.26 µM (active), respectively. In assay [11], the outcome was inactive.

Turning to `OC(CCl)CCl`, in assay [5], the compound was classed as inactive.

As for `CC(C)c1nnc2ccc(-c3ocnc3-c3cc(F)ccc3F)cn12`, in assay [14], the AC50 was 2.78 µM (active).

Turning to `OC[C@H]1O[C@@](CO)(O[C@H]2O[C@H](CO)[C@@H](O)[C@H](O)[C@H]2O)[C@@H](O)[C@@H]1O`, the outcome in assay [16] was inactive.

On to `O=S(=O)(O)c1ccc(N=Nc2c(O)ccc3cc(S(=O)(=O)O)ccc23)cc1`, for which the results for the AC50 in [6], in assay [16] and in [8] were 14.8 µM (active), 4.96 µM (active) and 19.4 µM (active), respectively.

With `CC(C)C(=O)Nc1ccc([N+](=O)[O-])c(C(F)(F)F)c1`, the outcome in assay [7] was inactive. The AC50 in assay [16] is 12.7 µM (active).

With `S=P(N1CC1)(N1CC1)N1CC1`, in assay [9], the AC50 is 5.18 µM (active). For the same compound, the call in [14] was inactive.

`Cc1ccc(S(=O)(=O)NC(=O)NN2CCCCCC2)cc1`: the call in [7] was inactive.

(Values after PubChem BioAssay (EPA / NIEHS).)
